# Publication PMC4336329 (PLoS ONE, 2015)
# The whole screen tested about 310,000 compounds, of which about 14,000 (4.5%) showed an effect of 50% or more. Effects have a minus sign here. This excerpt belongs to a sample that is enriched for strong results.
# Biological target: human ether-à-go-go-related gene (hERG) potassium channel (human, UniProt Q12809)
# Assay: primary screen, population patch clamp on CHO cells stably expressing hERG; higher = less effect of the substance
# 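Also: peak tail current of the secondary pulse compared with the same well before compound.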
# human ether-à-go-go-related gene (hERG) potassium channel, sequence (Q12809 whole entry, looked up): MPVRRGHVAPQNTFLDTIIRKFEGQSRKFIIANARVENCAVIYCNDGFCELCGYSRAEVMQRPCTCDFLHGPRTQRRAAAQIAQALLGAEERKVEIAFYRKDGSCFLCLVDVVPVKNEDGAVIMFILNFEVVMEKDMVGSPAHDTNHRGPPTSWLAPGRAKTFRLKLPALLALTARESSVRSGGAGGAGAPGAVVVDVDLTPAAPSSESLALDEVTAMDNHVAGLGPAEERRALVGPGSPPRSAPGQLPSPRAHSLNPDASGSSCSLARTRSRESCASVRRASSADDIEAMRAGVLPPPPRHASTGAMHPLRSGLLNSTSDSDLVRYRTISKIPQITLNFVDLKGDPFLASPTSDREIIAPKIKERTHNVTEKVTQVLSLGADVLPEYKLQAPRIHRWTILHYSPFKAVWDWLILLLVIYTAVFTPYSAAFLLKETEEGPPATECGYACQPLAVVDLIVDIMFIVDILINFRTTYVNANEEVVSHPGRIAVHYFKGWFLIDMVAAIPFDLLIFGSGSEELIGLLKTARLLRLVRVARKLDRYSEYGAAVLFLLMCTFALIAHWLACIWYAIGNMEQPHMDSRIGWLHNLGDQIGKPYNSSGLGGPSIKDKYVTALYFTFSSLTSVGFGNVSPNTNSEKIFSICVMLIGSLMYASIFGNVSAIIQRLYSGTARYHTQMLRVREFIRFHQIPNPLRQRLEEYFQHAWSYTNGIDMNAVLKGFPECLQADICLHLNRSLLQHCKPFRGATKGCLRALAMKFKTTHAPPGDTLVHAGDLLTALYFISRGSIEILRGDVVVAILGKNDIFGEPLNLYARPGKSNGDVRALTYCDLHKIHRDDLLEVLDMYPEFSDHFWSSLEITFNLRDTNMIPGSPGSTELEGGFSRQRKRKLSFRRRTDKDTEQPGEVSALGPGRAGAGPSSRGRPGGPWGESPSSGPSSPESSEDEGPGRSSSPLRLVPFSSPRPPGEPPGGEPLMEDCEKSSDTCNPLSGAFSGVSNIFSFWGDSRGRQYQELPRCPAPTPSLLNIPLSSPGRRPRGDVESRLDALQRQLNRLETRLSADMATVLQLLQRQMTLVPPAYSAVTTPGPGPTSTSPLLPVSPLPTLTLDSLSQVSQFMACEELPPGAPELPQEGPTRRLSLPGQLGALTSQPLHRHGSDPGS
row,Structure (SMILES),"hERG current change (%, negative = inhibition) at 10uM [%]"
1,Cn1nc(C(F)(F)F)c(-c2cccc(C(F)(F)F)c2)c1NC(=O)c1cccnc1,-6.76
2,O=C(CCCC(=O)N(CC(=O)NC1CCCCC1)c1cccc(F)c1)Nc1ccccn1,-55.3
3,COC(=O)c1c(C(=O)OC)c2n(c1C)CCS2,3.54
4,c1ccc(Cn2ncc3c(Nc4ccccc4)ncnc32)cc1,6.01
5,COc1ccc(N2CCN(C(=O)COc3ccc4ccccc4c3)CC2)cc1,5.36
6,CCNC(=O)c1ccccc1NC(=O)c1cccc(S(=O)(=O)N2CCC(C)CC2)c1,-55.4
7,CCN(CC)CCCN(C(=O)c1cccc(C)c1)c1nc(-c2ccc(OC)cc2)cs1,-78.2
8,O=C(Nc1ccc(C(=O)O)cc1)/C(=C\c1ccc2c(c1)OCO2)NC(=O)c1ccccc1,22
9,CCN1C(=O)/C(=C/C=C2/SCCN2C)SC1=S,4.78
10,O=C(Nc1ccncc1)c1cccn(Cc2ccccc2)c1=O,-55.8
11,CCOc1ccc(NC(=O)CSc2ccc3nnc(-c4ccccn4)n3n2)cc1,-54.3
12,Cc1ccc(C(=O)NNC(=O)Cn2nnc3ccccc32)cc1,13.3
13,Cc1ccc(CNc2nc(C)c(C(=O)N(C)C)s2)cc1,4.98
14,C=C1CCN([C@@H](CC(C)C)C(=O)N2CCOCC2)S(=O)(=O)c2ccccc21,13.3
15,CCOC(=O)c1ccc(-c2c(-c3ccccc3OC)sc3cc4c(cc23)OCO4)cc1F,12.5
16,Cc1cccc(C(=O)N2CCC(c3nc(-c4ccc(S(=O)(=O)N5CCOCC5)cc4)no3)CC2)c1,-3.33
17,Cc1cc(C)nc(/N=C(\N)Nc2cc([N+](=O)[O-])ccc2C)n1,-49
18,CC(C)n1c(N2CCN(CC(=O)Nc3ccc4c(c3)OCCO4)CC2)nc2ccccc21,-65.4
19,Cc1ccc(C)c(-n2c(SCC(=O)Nc3nonc3C)nnc2-c2ccoc2C)c1,-61.2
20,CSc1ccc(C(=O)C2CCCN(C(=O)c3nn(C)c(=O)c4ccccc34)C2)cc1 (centres unmarked),-64.9
21,COc1ccc(NC(=O)CSc2nc3ccccc3c(=O)n2Cc2cccs2)c(OC)c1,-6.23
22,COc1ccccc1N1CCN(S(=O)(=O)c2ccccc2F)CC1,-23.3
23,Cc1cnc(C)c(N2CCN(Cc3cn(C)nc3-c3cccc(Cl)c3)CC2)n1,-49.6

row,Structure (SMILES),"hERG current change (%, negative = inhibition) at 10uM [%]"
1,CCOc1ccc2nc(N(CCN(C)C)C(=O)c3ccc4c(c3)CCCC4)sc2c1.Cl,-1.63
2,COc1ccc(S(=O)(=O)NCC(c2ccc3c(c2)OCO3)N2CCN(C)CC2)cc1OC (centres unmarked),-15.5
3,CCOC(=O)c1ccc(NC(=O)CSc2nc(=O)n(CCN3CCOCC3)c3c2CCC3)cc1,-32
4,COc1ccc(CC(=O)N2CCN(c3ccccn3)CC2)cc1,7.79
5,CCOc1cccc2cc(-c3csc(NC(=O)CCC(=O)NCCN4CCCCC4C)n3)c(=O)oc12 (centres unmarked),-34.9
6,CCCN(C(=O)CSc1nc2ccccc2n1CC)C1CCS(=O)(=O)C1 (centres unmarked),2.29
7,N#CC1(NC(=O)CN2C(=O)NC(c3ccccc3)(c3ccccc3)C2=O)CCCC1,-55
8,O=[N+]([O-])c1ccc(O)c(-c2nn[nH]n2)c1,1.52
9,Brc1ccc(-c2csc3[n+]2CCCCC3)cc1.[Br-],-6.25
10,COc1ccc(C(=O)Cn2c(C(=O)/C=C/c3ccccc3)nc3ccccc32)cc1,-16.4
11,COc1cc(SC)ccc1C(=O)N1CCN(c2ccccc2OC)CC1,-24.5
12,COc1cc(OC)c2ccc(=O)oc2c1C(CCN1CCCC(C)C1)c1ccc(N(C)C)cc1 (centres unmarked),-10.6
13,COc1ccc(C(=O)c2nccc3cc(OC)c(OC)cc23)cc1OC,6.21
14,N/C(Cc1ccc([N+](=O)[O-])cc1)=N\OC(=O)COc1ccc2ccccc2c1,-14.4
15,Cc1c(Nc2nc3ccccc3nc2NS(=O)(=O)c2cccs2)c(=O)n(-c2ccccc2)n1C,1.13
16,CCCc1nc2ccccc2[nH]1,24.6
17,O=C(C1CC(=O)N(c2ccc(F)cc2)C1)N1CCN(c2ccccc2)CC1 (centres unmarked),-58.3
18,Nc1c2c(nc3ccccc13)CCC2.O=C(O)/C=C/C(=O)O,-18.2
19,CCCC(=O)N1CCN(c2nc3ccc(CC)cc3s2)CC1,-23.4
20,COc1cc2cc(CN(CCN3CCCC3)C(=O)Nc3ccc(F)cc3)c(=O)[nH]c2cc1OC,-7.92
21,Cc1ccsc1C(=O)NCc1ccc(Cl)cc1,11.1
22,COc1cc2c(cc1OC)C(C)N(CCN1C(=O)c3ccccc3C1=O)CC2 (centres unmarked),17.5
23,C=CCNC(=O)c1onc(CSc2ccc(Cl)cc2)c1C(=O)NCC=C,-36.6

row,Structure (SMILES),"hERG current change (%, negative = inhibition) at 10uM [%]"
1,COc1ccc(N(C(=O)c2ccco2)S(=O)(=O)c2ccccc2)cc1,-44.3
2,CN(C)c1ccc(C(=O)c2ccccc2C(=O)O)c(O)c1,12.7
3,c1ccc(-c2noc(C3CCC3)n2)nc1,4.59
4,CN(C)C(=O)N1CCC(C(=O)N2CCCC(C(=O)c3cccc4ccccc34)C2)CC1 (centres unmarked),-33.8
5,COC(=O)c1ccc(N2C(=O)C3CC=CC(C)C3C2=O)cc1 (centres unmarked),19.3
6,CCOC(=O)N1CCN(C(=O)C2CCN(Cc3ccc(O)c(OCC)c3)CC2)CC1.O=C(O)C(=O)O,20.2
7,Cc1cnn(Cc2cccnc2)c1N,8.46
8,C/C(=N\NC(=O)CCC(=O)O)c1c(-c2ccccc2)c2cc(Br)ccc2[nH]c1=O,6.72
9,O=C(NNC(=O)c1cccc2ccccc12)c1ccccc1O,4.19
10,CCN1CCN(CCCCOc2ccccc2F)CC1.O=C(O)C(=O)O,-9.65
11,Cl.OCCN1CCN(CC/C=C2/c3ccccc3Sc3ccc(Cl)cc32)CC1,-68.8
12,O=C(NCc1ccc(F)cc1)c1c2c(nc3ccccc13)CCC2,-21.1
13,COc1ccc(-c2cc(C(=O)N3CCCC3)c3ccccc3n2)cc1OC,5.86
14,N#Cc1ccc(CN2CCN(C(=O)c3cc(C4CC4)nn3-c3ccccc3)CC2)cc1,-57.2
15,OC(C#CCN1CCCC1)c1ccccc1 (centres unmarked),-2.28
16,CCN(CC)CCCNC(=O)c1csc(Nc2cccc3ccccc23)n1,-71.6
17,COc1ccc(-c2nsc3c(N4CCCCC4C)ncnc23)cc1 (centres unmarked),33.3
18,CSc1nnc2n(C)c3c(c(=O)n12)C1(CCCC1)Cc1ccccc1-3,2.33
19,COc1cc(NC(=O)c2ccc3c(SCC(=O)O)c4c(nc3c2)CCCC4)cc(OC)c1OC,12.3
20,CCOc1ccc(NC(=O)c2sc3nc(C)nc(N4CCOCC4)c3c2C)cc1,-50.7
21,O=C(/C=C/c1ccccc1)N1CCC(N2CCC(C(=O)N3CCOCC3)CC2)CC1,-23.4
22,Cc1ccc(S(=O)(=O)N2CCN(c3ccc(C(=O)N4CCOCC4)cc3[N+](=O)[O-])CC2)cc1,-59
23,O=C(CNC(=O)c1cccs1)NCCN1CCN(c2ccccc2F)CC1,-35.3

row,Structure (SMILES),"hERG current change (%, negative = inhibition) at 10uM [%]"
1,O=C(NCC1CCN(Cc2ccccc2Cl)CC1)Nc1ccccc1F,-44.7
2,CN(Cc1ccc(Br)cc1)CC(O)COc1cccc(Br)c1 (centres unmarked),-28.5
3,CCN(CC)CCNCc1cc(Br)ccc1OCC(=O)NCc1ccccc1.Cl,-83.2
4,COc1ccc(C(=O)NC(Cc2c[nH]c3ccccc23)C(=O)O)cc1 (centres unmarked),12.4
5,O=C(Nc1nnc(-c2ccc(Cl)cc2)o1)c1cccc(N2C(=O)CCC2=O)c1,12.2
6,S=C(Nc1ccccc1Cl)N(Cc1cccnc1)Cc1ccco1,-4.94
7,Clc1ccc(-c2cnc3n2CCC3)cc1,-23.1
8,Cc1nn(-c2ccccc2)c(N2CCCCC2)c1/C=N/NC(=O)c1ccncc1,7.3
9,CCCC1S/C(=N/N=C/c2ccc(C)cc2)N(Cc2ccc(OC)cc2)C1=O (centres unmarked),9.81
10,O=C(O)C1=C[C@H](c2ccc(Br)cc2)C[C@H](OCc2ccc(CO)cc2)O1,15.1
11,COc1ccc2ccccc2c1CNCc1ccc(C)cc1.O=C(O)C(=O)O,-69.7
12,ON1C2CCCCC2N(O)C1c1ccccc1F (centres unmarked),16.7
13,Cc1nc2cc(NC(=O)NCc3ccco3)ccc2o1,9.7
14,NS(=O)(=O)c1ccc(NCc2cc(Cl)ccc2OCc2ccc(F)cc2)cc1,3.36
15,Cn1nc([N+](=O)[O-])nc1N1CCOCC1,23.7
16,COc1cccc(CC(=O)NC2CCCN(Cc3ccccc3F)C2)c1 (centres unmarked),-5.72
17,Br.N=c1n(CCN2CCOCC2)c2ccccc2n1CC(=O)c1cccc([N+](=O)[O-])c1,-42.2
18,COc1ccc(C(=O)N/N=C\c2ccoc2)cc1,20.8
19,O=C(O)c1ccc2c(c1)CCC2,9.54
20,CCN1CCN(C(=O)CN(c2ccc(F)cc2)S(=O)(=O)c2ccc(OC)c(OC)c2)CC1,-66.8
